PubChem BioAssay
Several values for one entry are separate records, joined by “and”; a condition that tells them apart may be missing. Identical values can stand only once. Activity calls are given as the source filed them.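 How the source made its calls: active means compounds whose cell count with miR-34 switched on is under 0.7 times the count with it off; inactive means the rest.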

Test: sensitizers of A549 cells to miR-34 induction, primary screen, imaging, A549 dox-inducible miR-34, nuclei and caspase counts (AID 1347080); further: test concentration not given here
Conditions: A549 miR-34 inducible, Hoechst nuclei count, 48 h; hits give low values; cell number ratio, induced over uninduced
In the case of COc1ccc2[nH]cc(CCC(=O)O)c2c1, the fold change is reported as 0.879 (inactive). For COc1ccc(N2CCN(c3ncnc4sccc34)C(C)C2=O)cc1 (stereo unspecified), the fold change was 0.791 (inactive). For O=C(Cn1nnc(-c2ccccc2)n1)Nc1ccnn1Cc1ccccc1, the fold change was 0.843 (inactive). In the case of Cc1sc2ncnc(-c3cccc4cccnc34)c2c1C, the fold change is reported as 0.871 (inactive). In the case of Cc1nsc(NC(=O)N2CCC(C(O)CC(C)C)CC2)n1 (stereo unspecified), the fold change is reported as 0.832 (inactive). In the case of O=C(O)Cc1ccc(O)c([N+](=O)[O-])c1, the fold change is reported as 0.901 (inactive). For Cc1cc(C(=O)N2CCc3[nH]nc(COc4ccccc4)c3C2)c(C)o1, the fold change was 0.899 (inactive). In the case of CCN(Cc1nccn1C)C(=O)c1cc(-c2cnc(C)nc2)nc2cc(F)ccc12, the fold change is reported as 0.881 (inactive). With OC(CNCC(O)C1CCc2cc(F)ccc2O1)C1CCc2cc(F)ccc2O1 (stereo unspecified) the fold change was 1.62 (inactive). With CN1CCN(Cc2ccc3nonc3c2)CC1CCO (stereo unspecified) the fold change was 0.893 (inactive). In the case of CN1CCN(Cc2cccc(-n3cccn3)c2)CC1CCO (stereo unspecified), the fold change is reported as 0.861 (inactive). In the case of CC(O)Cc1cn(C2CCN(c3ncnc4nc[nH]c34)CC2)nn1 (stereo unspecified), the fold change is reported as 0.957 (inactive). With COc1ccc(-c2oc3c(CC=C(C)C)c(OC4OC(CO)C(O)C(O)C4O)cc(O)c3c(=O)c2OC2OC(C)C(O)C(O)C2O)cc1 (stereo unspecified) the fold change was 0.929 (inactive) and 0.864 (inactive). With COc1cccc2ncn(Cc3nc4ccccc4o3)c(=O)c12 the fold change was 0.951 (inactive). With COc1cc(N(C)CC2COc3ccccc3O2)nc(N)n1 (stereo unspecified) the fold change was 0.844 (inactive). For COc1cc(Cn2cnc3nccnc3c2=O)cc(OC)c1, the fold change was 0.919 (inactive).
